BCR signal inh = blocks chronic active B-cell receptor signaling; ABC-DLBCL IkBa-CBG/CBR reporter, luminescence ratio, 4 h; Potency, µM (top dose mostly 46.1 µM), for the others: at the highest dose activity change, negative = inhibition, actives largely listed as inhibitors; 340,000 tested, 0.05% active; AID 493014; active means well fitted inhibition curve with a large enough effect in the signal ratio, with a control signal flat, not every such curve was filed as active; inconclusive means small, poorly fitted or top-dose-only effect, or effect the other way, or a change in a side signal; the % refers to the signal ratio;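 further: potency means the concentration at half of the fitted maximal effect; plate controls were basal doxycycline-induced cells for no effect and cells given 10 µM MG132 for full effect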
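Concentration-response series (up to 46 uM) were applied to TMD8 dual-reporter cells for 4 h at 37C with doxycycline. Green/red ratio, after filter-overlap correction, defined %Activity; red signal alone was normalised to basal cells and zero luminescence.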
Mito fusion yeast = blocks mitochondrial division or promotes mitochondrial fusion | S. cerevisiae fusion-defective mutant growth rescue, CellTiterGlo 48 h | Potency, µM (highest dose often 46.1 µM), for inactives: top-dose growth rescue (activation), hits mostly activators | 320,000 tested, 0.23% active; further: potency means the concentration at half of the fitted maximal effect; % of control where 0% means no effect; nearly all actives have a fitted effect of over 45% in size
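Temperature-sensitive fusion-defective S. cerevisiae (e.g. fzo1-1, mgm1-5) were grown with compound in YPEG medium (3% ethanol, 3% glycerol) for 48 hours at 37C. Growth rescue was measured as viability by CellTiterGlo luminescence after 10 minutes at ambient.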
PTHR1 agonist = agonists of human PTHR1 parathyroid hormone receptor; Q03431; HEK293 GP2 PTHR1 cells, GloSensor cAMP luminescence, 1 h; Potency, µM (series often up to 115 µM), for the others: top-dose activation, hits mostly activators; 410,000 tested, 0.075% active; AID 743266; further: potency means the concentration at half of the fitted maximal effect; nearly all actives have a fitted effect of over 55% in size
Target sequence (Q03431 whole entry, looked up): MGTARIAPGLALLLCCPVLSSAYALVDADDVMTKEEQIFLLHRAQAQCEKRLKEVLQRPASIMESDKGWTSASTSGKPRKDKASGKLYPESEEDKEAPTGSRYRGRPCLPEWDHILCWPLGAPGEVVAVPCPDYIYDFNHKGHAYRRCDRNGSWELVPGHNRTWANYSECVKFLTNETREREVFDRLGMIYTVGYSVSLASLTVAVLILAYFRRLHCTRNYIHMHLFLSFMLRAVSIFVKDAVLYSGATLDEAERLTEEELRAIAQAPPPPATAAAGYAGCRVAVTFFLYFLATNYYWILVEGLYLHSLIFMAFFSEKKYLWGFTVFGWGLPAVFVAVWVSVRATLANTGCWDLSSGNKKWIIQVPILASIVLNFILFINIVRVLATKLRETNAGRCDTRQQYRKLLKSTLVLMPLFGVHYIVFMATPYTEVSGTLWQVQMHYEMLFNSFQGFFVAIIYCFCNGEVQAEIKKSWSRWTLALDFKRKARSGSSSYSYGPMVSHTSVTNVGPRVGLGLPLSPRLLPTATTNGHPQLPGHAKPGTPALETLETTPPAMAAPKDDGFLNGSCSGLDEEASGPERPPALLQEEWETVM
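HEK-293-derived GP2 cells expressing PTHR1 and a GloSensor cAMP reporter, 3,000/well, plated overnight, given luciferin plus IBMX (each 0.5 mM as added) for 1 h at 37 °C, then compound for 1 h at 37 °C. Luminescence was read after 15 min at room temperature.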
TCR activator = activates T cell receptor signaling | primary human leukocytes, anti-CD3, IL-2 HTRF, 48 h | Potency, µM (titrated, usually from 9.22 µM), for inactives: top-dose activation of IL-2 secretion, usual class: activators | 330,000 tested, under 10 active | AID 504894; further: % of control where 0% means no effect
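Human primary leukocytes + a-CD3 beads + cpd, 48 hr; IL-2 in supernatant by HTRF (ex 320nm / em 665nm). No co-stimulatory signal supplied.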
BRCA1 expr act = activators of BRCA1 expression; MCF7-BRCA1-FFLuc reporter, luminescence, 48 h; response scale: scaled: vehicle 0%, 10 µM genistein 100%; 380,000 tested, 1.1% active; Potency, µM (highest dose often 46.1 µM), inactives show at the top dose activation, usual class: activators; AID 624202; further: potency means the concentration at half of the fitted maximal effect; nearly all actives have a fitted effect of over 80% in size
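Luminescence from a BRCA1-driven firefly luciferase in MCF7 cells was read after 48 h compound exposure at 37 C. Data normalized against DMSO and a 10microM genistein activation control, then curve-fitted across the titration.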
IL2 activator = IL-2 activation. activation, % (series mostly up to about 46 µM). 360,000 tested, 0.065% active. IL-2 activation reporter assay, cell-based qHTS; stimulated with anti-CD3/CD4/CD28 beads; in transgenic mouse T cells; in the data active means activation above about 50%; inconclusive means mostly about 30% to 49%; further: 0% is about no effect
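Unstimulated transgenic mouse T cells, 750 per well, received compound and, after 60 minutes, anti-CD3/anti-CD4 bead plus anti-CD28 stimulation. EGFP and DsRed were quantified after 18 hours.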
* marks the source's active call; other numbers are inactive results; i = inactive; u = inconclusive; x = no result shown; ! = not active in a repeat; [ ] = remark or other dose. Shown are actives, neighbours in structure and some others; about 1.3% of the full set was active somewhere. Unless noted, the call rests on the fitted dose curve; in most records, active means well fitted curve in the direction sought with a large enough effect; inconclusive means small, poorly fitted or top-dose-only effect, or another doubt; inactive means no such curve, though single readings can be large; an effect the other way counts as inactive or inconclusive.

SMILES	BCR signal inh	Mito fusion yeast	PTHR1 agonist	TCR activator	BRCA1 expr act	IL2 activator
C=C(C)[C@@H]1C2=CC(C(=O)OC)=C(C[C@@H](C(=C)C)[C@H]3O[C@H]3C3=C[C@H]1OC3=O)O2	x	x	x	x	-43%	x
C=CCN1N=C(/C=C/c2ccc(C)cc2)CCC1=O	u	-4%	-2%	-1%	11µM*	3
CCOC(=O)NC(=O)/C(C#N)=C\Nc1ccc(Cl)cc1Cl	u	-1%	-15%	6%	13µM*	0
CC(C)(C)c1ccc(OCC(=O)N2CCN(c3ccccn3)CC2)cc1	-6%	4%	-78%	-6%	-1%	1
O=C(Nc1ccc(NC(=O)c2ccco2)cc1)c1cnccn1	u	1%	i	5%	13µM*	0
Cc1cc(C)n(CC(O)Cn2c3ccccc3c3ccccc32)n1 (stereo not drawn)	6%	16µM*	-17%[57.5 µM]	-2%	-4%	0
O=C(Nc1cc(Cl)cc(Cl)c1)c1cnn2c1NC(=C1CC1)C=C2C(F)F	x	x	x	x	-14%	x
CN(C(=O)CSc1nnc(-c2ccccc2F)o1)c1ccccc1	0%	7%	i	-22%	11µM*	0
O=C(CSc1ncnc2nc[nH]c12)c1ccccc1	u	0%	-40%[57.5 µM]	-166%	73%	0
Cc1sc2nc(C3CC3)nc(SCC(=O)N3CCCc4ccccc43)c2c1C	11%	u	x	-5%	x	x
O=S(=O)(NC1CCCC1)c1cccc(-c2nnc(-c3ccccc3)o2)c1	u	6%	-25%	3%	-25%	-3
O=S(=O)(c1nccs1)N1CCN(c2nc(-c3cccs3)nc3ccccc23)CC1	x	x	x	x	11%	x
CCCOc1ccc(-c2csc(N)n2)cc1[N+](=O)[O-]	u	12%	-2%	4%[46.1 µM]	7.9µM*	0
C/C(=C\C(=O)c1ccccc1)Nc1ccc(O)cc1	u	0%	-16%	-3%	5µM*	-1
COc1ccc(CCC(=O)Nc2sccc2C#N)cc1	1%	11%	-13%	x	11µM*	1
C/C(=N\O)c1sc(-c2ccccc2)nc1C	-24%	-1%	-22%	4%	2.5µM*	-2
COc1ccc(-c2noc(Cc3ccccc3OC)n2)cc1	u	7%	-9%[57.5 µM]	11%	93%	0
Cc1sc2nc(C3CC3)nc(SCC(=O)N3CCc4ccccc4C3)c2c1C	u	13µM*	-36%	0%	-21%	0
Cc1cc2nc(N)sc2cc1[N+](=O)[O-]	u	2%	i	1%	13µM*	-1
Cc1ccc(Nc2nc(NCc3ccco3)nc3nccnc23)cc1C	x	x	x	x	-16%	x
ClC(=Nc1cccc2ccccc12)N(c1ccccc1)c1ccccc1	x	x	x	x	-23%	x
COc1cc(NC(=O)N2CCNC2=O)cc(C(=O)Nc2cccc(C(F)(F)F)c2)c1	18µM*	2%	i	-2%	-62%	-1
Cc1cc(C)n(CC(O)COc2ccc(Cl)cc2)n1 (stereo not drawn)	1%	-5%	i	x	-3%	1
CCc1cccc(NC(=O)c2ccc(CN3C(=O)C(C)=C(c4ccc(OC)cc4)S3(=O)=O)cc2)c1	x	x	i	x	x	x
Cc1ccc(C(=O)Nc2cc(C)c(OCC(=O)N3CCOCC3)c(C)c2)cc1	-10%	1%	i	-3%	0%	-1
SMILES	BCR signal inh	Mito fusion yeast	PTHR1 agonist	TCR activator	BRCA1 expr act	IL2 activator
O=C1/C(=C/c2ccsc2)CC/C1=C\c1cccs1	x	12µM*	x	x	x	x
CCc1sc(-c2cc3cccc(OC)c3oc2=O)nc1-c1ccccc1	x	x	x	x	2%	x
Cc1[nH]c2ccccc2c1C(c1c[nH]c2ccccc12)c1c(C)[nH]c2ccccc12	x	x	x	x	0%	x
CCCC(=O)NC(=S)Nc1ccc(S(=O)(=O)Nc2ccc(OCC)cc2)cc1	u	16µM*	i	4%[46.1 µM]	-53%	-1
Cc1ccc(C(=O)NCCc2c[nH]c3ccccc23)s1	-13%	-3%	-42%	-2%	3.2µM*	-1
CCN(CC)c1ccc(C(=O)Nc2ccccc2)cc1[N+](=O)[O-]	-8%	18%	-50%	-4%	10µM*	2
COc1cc(NC(=O)CC(C)C)ccc1NC(=O)c1ccco1	x	x	i	-31%	7.9µM*	-1
CCCc1ccc2oc(C(=O)NCCc3cnn(C)c3)c(C)c2c1	u	4%	-51%	5%	8.9µM*	-4
COC(=O)Cc1c(O)ccn(CCc2c[nH]c3ccccc23)c1=O	-2%	0%	-10%	1%	-2%	0
Cn1cc(S(=O)(=O)N2CCCC2)cc1C(=O)N1CCN(c2ccccc2)CC1	u	-2%	i	8%	16%	-3
CC1CCCCC1NC(=O)c1cc(S(=O)(=O)N2CCOCC2)ccc1Cl (stereo not drawn)	6%	x	i	1%[46.1 µM]	-13%	-1
Cc1c(C2=CCN(S(=O)(=O)c3ccc(CC(C)C)cc3)CC2)c2ccccc2n1CC(=O)N1CCCC1	x	x	45µM*	x	x	x
O=C(NN=Cc1ccccc1Cl)c1ccccc1	x	x	-19%	x	5.6µM*	-2
COc1ccc(NC(=O)c2sccc2C)cn1	u	8%	i	-5%	7.9µM*	0
CC(=O)N1N=C(c2ccc(Cl)cc2)CC1c1ccco1 (stereo not drawn)	1%	-1%	-25%	0%	52%	0
COc1ccc(C2=C(Nc3ccc(Br)c(C)c3)c3ccccc3C2=O)cc1	x	x	-35%	x	x	x
Cc1occc1C(=O)N/N=C/c1ccc(OCc2ccccc2)cc1	u	8%	-12%	-21%	6.3µM*	-1
COc1cc2oc3ccccc3c(=O)c2cc1OC	29%	-8%	-2%	3%	40%	-1
OC(c1ccccc1)c1nc(/C=C/c2ccccc2)cs1 (stereo not drawn)	x	x	-7%	x	10µM*	0
CN1C(=CC=C2C=C(I)C(=O)C(I)=C2)C(C)(C)c2ccccc21	10%	-6%	-31%	-6%	-19%	-7
O=C(Nc1nc(-c2cccs2)cs1)C1=COCCO1	u	4%	-10%	2%[46.1 µM]	4µM*	0
COC(=O)c1c(C)[nH]c(C)c1C(=O)c1ccccc1Cc1ccccc1	x	2.9µM*	-15%	-7%	-17%	0

Compound activity deposited in PubChem BioAssay by National Center for Advancing Translational Sciences (NCATS).
